Data from PubChem BioAssay AID743465 (Broad Institute, 2014).
The other results are listed elsewhere or left out. Records with an inconclusive call do not appear. Values without a mark were called inactive.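 How the source made its calls: active means compounds lowering PCK1 expression whose fitted half-maximal concentration is at most twice the top tested dose; inconclusive means flat fit with moderate opposite-direction effect, or poor fit; inactive means the rest.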

assay: suppression of PCK1 mRNA in primary hepatocytes, dose response, PGC-1a acetylation activator project, cell-based, primary mouse hepatocytes, RT-qPCR, cherry-pick (AID 743465); conditions: forskolin-stimulated; series mostly up to 26 µM; PCK1 expression decrease: at the top concentration;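 further: values are delta delta Ct of PCK1 relative to GAPDH; higher delta delta Ct means lower PCK1 expression so positive values indicate hits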

Compound	PCK1 expression decrease
Cc1cc(C)c2c(-n3cccc3)c(C(=O)NNS(=O)(=O)c3ccc(F)cc3)sc2n1	9.38 unspecified
CC(C)CCNc1nc(N2CCCC2)c2c(c1C#N)CCN(C)C2	96 unspecified
CCOC(=O)c1c(-c2ccc(C)cc2C)csc1NC(=O)CSc1nnnn1C	86.5 unspecified
COc1ccc(-n2nnnc2CNC(=O)c2ccc3ccccc3c2)cc1	3.44 unspecified
COc1ccc(Nc2nnc(C)c3ccccc23)cc1	25.2 unspecified
O=C(NCCC1CCCCN1S(=O)(=O)c1cccs1)C(=O)Nc1ccc(F)cc1F (centres undefined)	-10.4 unspecified
CCC(C)(C)n1nnnc1C(c1ccccc1OC)N1CCSCC1 (centres undefined)	105 unspecified
CCOc1ccccc1CN1CCN(C2CCC2)CC1CCO (centres undefined)	32.8 unspecified
O=C(NCc1ccccc1)C(c1ccccc1)N(C(=O)c1csnn1)c1ccc(F)cc1 (centres undefined)	318 unspecified [at 8 µM]
Cc1ccc(OCC(=O)NCCCNC(=O)c2cccnc2)cc1C	52.7 unspecified
Cc1ccc(S(=O)(=O)Nc2ccc3c(c2)C(=O)N([C@@H](C)CO)C[C@@H](C)[C@H](CN(C)C(=O)Nc2cccc4ccccc24)OCCCC[C@H](C)O3)cc1	17.2 unspecified
CCOC(=O)c1c(NC(=O)CSc2cn(CC)c3ccccc23)sc2c1CCC2	44 unspecified
CCCCC(=O)Nc1ccc(C(=O)NCCCn2ccnc2)cc1	19.7 unspecified
Cc1cc(C(=O)NNS(=O)(=O)c2ccccc2C(F)(F)F)nn1C(C)(C)C	43.1 unspecified
